Out of some 340,000 compounds screened, about 3,300 (0.97%) were called active. Many of the other results were omitted from the sample, so actives are more common in it than they were. Values without a mark were called inactive.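 The calls were made as follows: active = inhibition above the mean over all tested compounds plus 3 SD (cut at about 30% in these data); inactive = the rest.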
biological target: Platelet-activating factor acetylhydrolase 2, cytoplasmic (Homo sapiens) (UniProt Q99487); assay: inhibition of cytoplasmic PAF acetylhydrolase 2 – biochemical, fluorescence polarization, human, primary screen (AID 492956); settings: recombinant PAFAH2, FP-rhodamine activity probe, at 3.39 µM, active compounds read high;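 also: inhibitors block probe labeling of enzyme so polarization drops; 0% = enzyme with DMSO and 100% = wells lacking PAFAH2 protein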

Row | SMILES | inhibition
1 | COc1ccccc1/C=C/C(=O)NC1CC2CCC1C2 (stereo unspecified) | -0.78%
2 | C=CCNC(=O)c1sc(SC)cc1-c1ccc(Cl)cc1 | 2.46%
3 | O=C(COC(=O)c1ccccc1C(=O)c1ccccc1)c1ccco1 | 43% (active)
4 | CC(CO)(CO)NC(=O)c1ccc(=O)[nH]n1 | -12.6%
5 | C=CCc1c(C)nc2cc(-c3ccccc3)[nH]n2c1=O | 0.26%
6 | COC(=O)c1ccccc1NC(=O)C1(S(=O)(=O)c2ccc(Cl)cc2)CC1 | 4.24%
7 | O=C(COC(=O)c1ccco1)NCc1ccc(Cl)cc1 | 24.3%
8 | Cc1ccc(Cl)cc1NC(=O)COC(=O)C1CCCCC1 | 37.4% (active)
9 | CCO[C@@H]1OC(C(=O)NCc2nc3ccccc3[nH]2)=C[C@H](C2CCCCC2)[C@H]1CCCO | -12.7%
10 | CCOc1ncccc1C(=O)N(C)CC(=O)Nc1ccc(F)cc1 | -4.72%
11 | COc1ccc(NC(=O)CS(=O)(=O)c2ccccc2)cc1 | -6.64%
12 | CC(N=Cc1nc(-c2ccccc2)oc1O)c1ccccc1 (stereo unspecified) | 21%
13 | Cc1ccc(NC(=O)C2CC2)cc1S(=O)(=O)N1CCOCC1 | -3.1%
14 | CC(C)c1ccc(NC(=O)COC(=O)c2ccc(CN3CCCC3=O)cc2)cc1 | 85% (active)
15 | CC(C)NC(=O)NC(=O)COC(=O)c1ccc(NC(=O)CC#N)cc1 | 14.3%
16 | Cc1cn(C2CC(O)C(CO)O2)c(=O)n(CCCc2ccccc2)c1=O (stereo unspecified) | -0.23%
17 | CCc1ccc2oc(-c3ccc(N)cc3)nc2c1 | 8.24%
18 | C=CCOc1ccc(/C=C/C(=O)OC(C)C(=O)Nc2ccc(NC(C)=O)cc2)cc1 (stereo unspecified) | -1.01%
19 | O=C(COC(=O)CC1CC2CCC1C2)NC(=O)NC1CCCC1 (stereo unspecified) | 1.25%
20 | O=[N+]([O-])c1ccc(N2CCOCC2)cc1 | 6.57%
21 | COc1ccc(O)c(C(=O)c2cnc3onc(C(C)C)c3c2)c1 | -6.85%
22 | O=C1CSC(=S)N1/N=C/c1ccc(O)c([N+](=O)[O-])c1 | 38.1% (active)

Row | SMILES | inhibition
23 | Cc1cc(C)nc(NC(=O)c2cccc([N+](=O)[O-])c2)c1 | -7.58%
24 | COc1ccc(S(=O)(=O)N2CCC(C(=O)N3CCCC3)CC2)cc1C | -0.54%
25 | O=c1oc(/C=C/c2ccccc2)nc2ccccc12 | 76.7% (active)
26 | O=C(COC(=O)c1ccccc1SCC(=O)NC1CCCCC1)NC1CCCCC1 | 59.5% (active)
27 | Cc1ccc(S(=O)(=O)N(C)C)cc1NC(=O)c1ccccc1Br | 1.28%
28 | C=CCOCCN(C)C1=NS(=O)(=O)c2ccccc21 | -9.33%
29 | COC(=O)c1ccc(S(=O)(=O)N2CCc3ccccc3C2)cc1 | -2.2%
30 | Cc1ccc(-n2ncc3c2CC(C)(C)CC3NC(=O)Cc2c(C)noc2C)cc1 (stereo unspecified) | -3.4%
31 | COc1ccccc1N1CC(C(=O)Nc2ccc(S(=O)(=O)N3CCOCC3)cc2)CC1=O (stereo unspecified) | 2.45%
32 | CN(C(=O)c1c(Cl)cnn1C)C12CC3CC(CC(C3)C1)C2 | 1.24%
33 | Nc1ccc(C(=O)OCC(=O)NC2CCCc3ccccc32)cc1[N+](=O)[O-] (stereo unspecified) | 56.6% (active)
34 | COc1ccccc1/C=C/C(=O)OCC(=O)NC1CCCCCC1 | 93.2% (active)
35 | O=C(OCc1nc2ccccc2[nH]1)C1CCCCC1 | 59.9% (active)
36 | COc1cccc(NC(=O)COC(=O)CCOc2ccccc2OC)c1 | 3.71%
37 | CN(C)S(=O)(=O)c1cccc(NC(=O)COC(=O)/C=C/c2cccs2)c1 | 72.2% (active)
38 | COCCNC(=O)/C(C#N)=C/c1nc(N(C)C)n(-c2ccc(F)cc2)c1Cl | 1.81%
39 | CCCCCN(C(=O)CCC(=O)OCCOc1ccc(OC)cc1)c1c(N)n(CCCC)c(=O)[nH]c1=O | 0.6%
40 | O=C(COC(=O)CCc1ccc(S(=O)(=O)N2CCOCC2)cc1)Nc1cccc(Cl)c1 | 0.83%
41 | Cc1ccc(-n2c(C)cc(C(=O)CN3C(=O)C(=O)N(C4CCCC4)C3=O)c2C)cc1 | 4.94%
42 | Cc1ccsc1C(=O)OCC(=O)NCCc1ccccc1 | 25.5%
43 | Cc1noc(C)c1C(=O)NC(C)c1ccc2c(c1)OCO2 (stereo unspecified) | -1.75%
44 | C/C=C/C=C/C(=O)OCC(=O)Nc1ccc(Cl)cc1 | 86.5% (active)

Row | SMILES | inhibition
45 | Cc1cc(C)c2oc(C(=O)Nc3ccc(S(=O)(=O)Nc4nccc(C)n4)cc3)cc(=O)c2c1 | -3.63%
46 | COc1cc(/C=C/C(=O)OCC(=O)c2ccccc2)cc(OC)c1OC | 18%
47 | COc1ccc(C(=O)COC(=O)c2nn(C)c(=O)c3ccccc23)c(OC)c1 | 1.19%
48 | C=CCN(C(=O)Cn1ncc2c1-c1cc(C)ccc1OC2)c1ccccc1 | 7.42%
49 | O=C(CSc1n[nH]c(-c2cccnc2)n1)Nc1ccc(Cl)cc1 | -7.75%
50 | CC(NC(=O)c1ccccc1)C(=O)OCC(=O)Nc1cccc(S(=O)(=O)N2CCCC2)c1 (stereo unspecified) | 7.86%
51 | O=C(COC(=O)C1CC2C=CC1C2)Nc1ccccc1 (stereo unspecified) | 77.7% (active)
52 | NS(=O)(=O)c1ccc(NC(=O)COC(=O)c2c3c(nc4ccccc24)/C(=C\c2ccc4c(c2)OCO4)CCC3)cc1 | -39.4%
53 | COc1ccc(NC(=O)CC(NC(C)c2ccccc2)C(=O)O)cc1 (stereo unspecified) | 35.8% (active)
54 | C[C@H]1CCC(=O)N([C@H](CSc2ccccc2)Cc2ccccc2)CC1 | 4.65%
55 | CC(C)CN(C(=O)CSc1ncnc2sccc12)C1CCS(=O)(=O)C1 (stereo unspecified) | -0.68%
56 | CN=C(Nc1cccc(S(=O)(=O)N2CCOCC2)c1)c1ccccc1 | 0.65%
57 | Oc1ccc2ccc3cccc[n+]3c2c1 | 9.81%
58 | O=C(COC(=O)c1ccc[nH]c1=O)Nc1ccc2c(c1)OC(F)(F)O2 | -3.01%
59 | O=C(COC(=O)CCc1c[nH]c(=O)[nH]1)Nc1ccccc1Cl | 1.19%
60 | Cc1c(Cl)cnc(NC(=O)COC(=O)C2CCCC2)c1Cl | 37.6% (active)
61 | O=C1c2ccccc2NC(c2ccc(-c3cccc(Cl)c3)o2)N1O (stereo unspecified) | -3.11%
62 | Cc1ccc(NC(=O)COC(=O)C2CC2)cc1S(=O)(=O)N1CCOCC1 | 77.5% (active)
63 | CCC(C)[C@H](NC(=O)N1CCn2c1nc1ccccc12)C(=O)NCc1ccc(OC)cc1 (stereo partly specified) | 5.18%
64 | C[C@H](NC(=O)c1ccccc1Cl)C(=O)OCC(=O)N1CCN(c2ccccc2)CC1 | -2.12%
65 | Cc1c(Cl)cnc(NC(=O)COC(=O)c2ccc(S(=O)(=O)NCc3ccco3)cc2)c1Cl | 22.8%
66 | COc1ccc(NC(=O)ON=C2c3ccccc3-c3ccccc32)cc1 | -4.24%

From PubChem BioAssay AID492956 (The Scripps Research Institute Molecular Screening Center, 2010)
